Measured values taken from the supplement of paper PMC10849652.
Of roughly 7,900 targets only a part is listed; those with a hit were picked by preference. About 0.6% of all pairs of compound and target were hits.

Tests used:
Assay in all cases: log2 fold change, soluble protein after heating vs DMSO (PISA); higher = thermal stabilisation; K562 cells, 10 uM, 30 min; active = over 0.2 and 3.5 SD of the protein, either way, in both replicates (recomputed)
AAGAB = AAGAB (UniProt Q6PD74)
Method in brief: (§1)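 For each measurement, 10 μM compound was applied for 30 min to K562 cells at 2×10^6 cells/mL. Aliquots were heated for 3 min across 48°C-58°C, pooled, and extracted in PBS with 0.5% NP-40 at 4°C; the supernatant after 21,000xg for 90 min was soluble protein. This was quantified by TMTpro 16plex LC-MS/MS with channel sums equalised, and thermal stability was reported relative to control samples from duplicates, on a log2 fold-change scale.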

AAK1 [1] = biological target: AAK1 (UniProt A0A096LP25)
Method in brief: as §1

AAK1 [2] = biological target: AAK1 (UniProt Q2M2I8)
Sequence of AAK1 (UniProt Q2M2I8) (Q2M2I8 whole entry, looked up): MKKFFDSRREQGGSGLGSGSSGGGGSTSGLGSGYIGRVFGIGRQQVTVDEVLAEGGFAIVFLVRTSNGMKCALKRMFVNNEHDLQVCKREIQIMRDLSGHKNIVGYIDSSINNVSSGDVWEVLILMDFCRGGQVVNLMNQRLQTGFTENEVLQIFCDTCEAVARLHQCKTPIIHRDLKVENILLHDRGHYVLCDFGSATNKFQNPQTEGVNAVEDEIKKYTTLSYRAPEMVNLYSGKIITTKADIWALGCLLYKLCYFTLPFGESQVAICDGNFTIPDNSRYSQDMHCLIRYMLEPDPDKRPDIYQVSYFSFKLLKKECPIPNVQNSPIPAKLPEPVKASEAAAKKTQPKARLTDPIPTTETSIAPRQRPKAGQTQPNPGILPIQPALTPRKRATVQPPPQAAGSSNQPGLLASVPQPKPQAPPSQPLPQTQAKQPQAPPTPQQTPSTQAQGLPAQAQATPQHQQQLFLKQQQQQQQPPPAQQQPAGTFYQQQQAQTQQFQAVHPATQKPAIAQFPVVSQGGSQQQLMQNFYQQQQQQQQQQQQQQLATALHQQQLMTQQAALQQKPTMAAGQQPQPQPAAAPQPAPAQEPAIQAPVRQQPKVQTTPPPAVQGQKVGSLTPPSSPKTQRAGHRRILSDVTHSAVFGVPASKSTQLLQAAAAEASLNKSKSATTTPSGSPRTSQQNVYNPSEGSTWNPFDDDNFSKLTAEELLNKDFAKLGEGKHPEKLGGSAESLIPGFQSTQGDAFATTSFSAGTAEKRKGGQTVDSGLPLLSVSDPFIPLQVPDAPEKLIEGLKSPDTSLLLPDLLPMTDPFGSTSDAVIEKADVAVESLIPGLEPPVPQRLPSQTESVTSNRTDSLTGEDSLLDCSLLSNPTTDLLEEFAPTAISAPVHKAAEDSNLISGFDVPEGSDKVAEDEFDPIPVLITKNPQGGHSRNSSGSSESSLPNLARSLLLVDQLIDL
Method in brief: as §1

Measured: log2 fold change

Sequence of AAGAB (Q6PD74 whole entry, looked up): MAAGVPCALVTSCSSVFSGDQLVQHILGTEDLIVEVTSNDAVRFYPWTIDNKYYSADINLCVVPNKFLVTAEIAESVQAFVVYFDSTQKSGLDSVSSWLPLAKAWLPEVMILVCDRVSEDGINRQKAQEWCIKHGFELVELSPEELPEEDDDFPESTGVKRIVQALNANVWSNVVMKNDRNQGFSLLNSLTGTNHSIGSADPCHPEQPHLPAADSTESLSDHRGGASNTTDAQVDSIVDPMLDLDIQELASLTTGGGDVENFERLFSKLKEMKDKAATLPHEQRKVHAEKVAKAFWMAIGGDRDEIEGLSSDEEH

Cc1sc2c(c1C)C(c1ccc(Cl)cc1)=N[C@@H](CC(=O)OC(C)(C)C)c1nnc(C)n1-2
inactive: AAGAB -0.03 | AAK1 [1] -0.024 | AAK1 [2] -0.217

Cc1sc2c(c1C)C(c1ccc(Cl)cc1)=N[C@@H](CC(N)=O)c1nnc(C)n1-2
inactive: AAGAB 0.044 | AAK1 [1] -0.041 | AAK1 [2] 0.039

Cc1ccccc1-n1c(Cn2cnc3c(N)ncnc32)nc2cccc(C)c2c1=O
inactive: AAGAB 0.198 | AAK1 [1] -0.046 | AAK1 [2] 0.083

c1ccc([C@@H]2C[C@H]2NC2CCNCC2)cc1
inactive: AAGAB 0.038 | AAK1 [1] 0.072 | AAK1 [2] -0.017

O=C(N[C@@H](COc1ccc2[nH]c(=O)[nH]c2c1)c1ccccc1)c1cccn(Cc2ccc(F)c(F)c2)c1=O
inactive: AAGAB -0.025 | AAK1 [1] -0.056 | AAK1 [2] 0.02
